Only some compounds are listed: those with a hit (about 1.4% of all), similar ones and a draw of the others.
MbtI inh: inhibitors of Mycobacterium tuberculosis siderophore enzyme MbtI; AID 493033; hit rate 0.89% among 100,000; purified MbtI enzyme, fluorescence intensity read-out; inhibition, % (test concentration not listed); in the data active = inhibition mostly above about 56%, no sharp cut-off; inactive = mostly below about 77%
AID504770: E. coli YBA685 growth inhibition, screen for V. cholerae RctB inhibitors | hit rate 0.27% among 130,000 | AID 504770 | z-score (concentration not given with the values) | E. coli YBA685 rctB-dependent plasmid, OD600 growth, 3 h; stronger effect = lower value; in the data active = z-score below about -2, passing the limit was not always enough
PV pol inh: inhibitors of poliovirus RNA polymerase binding and polymerization; % elongation, % (compound at 16.7 µg/mL); poliovirus polymerase elongation, fluorescence polarization; stronger effect = lower value; hit rate 0.66% among 150,000; P03300; in the data active = % elongation below about 90%
Target sequence (P03300 1749-2209 limits assumed): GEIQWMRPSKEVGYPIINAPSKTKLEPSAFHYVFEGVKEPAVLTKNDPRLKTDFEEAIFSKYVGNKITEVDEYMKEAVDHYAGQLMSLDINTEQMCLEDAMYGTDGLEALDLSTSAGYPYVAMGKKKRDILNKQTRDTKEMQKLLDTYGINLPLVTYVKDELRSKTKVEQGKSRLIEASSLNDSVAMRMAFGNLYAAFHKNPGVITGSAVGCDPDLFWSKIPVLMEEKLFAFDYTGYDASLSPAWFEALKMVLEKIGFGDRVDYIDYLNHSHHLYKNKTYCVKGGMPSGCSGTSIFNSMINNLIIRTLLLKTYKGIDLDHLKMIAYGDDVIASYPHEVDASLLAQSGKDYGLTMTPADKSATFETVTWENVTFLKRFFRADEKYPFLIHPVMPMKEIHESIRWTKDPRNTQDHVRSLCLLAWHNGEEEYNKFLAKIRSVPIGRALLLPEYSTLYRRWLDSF
Mtb MenB inh: inhibitors of Mycobacterium tuberculosis MenB enzyme | P9WNP5 | MenB enzyme assay, absorbance read-out | hit rate 0.43% among 100,000 | inhibition, % (test concentration not listed); in the data active = inhibition above about 21%, passing the limit was not always enough
* marks the source's active call; other numbers are inactive results; / = no result shown.

SMILES	MbtI inh	AID504770	PV pol inh	Mtb MenB inh
CN(C)/N=C/c1ccc(C(O)(c2nc3ccccc3s2)C(F)(F)F)o1 (stereo unspecified)	-3	-0.4	100	-14
O=C(CC(NC1CC1)C(=O)O)c1ccc(Cl)cc1 (stereo unspecified)	/	-0.65	104	35*
O=S(=O)(c1ccc(=S)[nH]c1)N1CCCCCC1	95*	1.6	106	-8
Cc1[nH]n(-c2ccccc2)c(=O)c1N=O	18	-0.6	102	-49
CCOc1ccccc1C(=S)N1CCOCC1	74*	-0.8	100	-6
c1ccc2sc(N3CCOCC3)nc2c1	/	-0.75	/	/
O=C(O)CCN1CCN(c2cccc(Cl)c2)CC1	-8	-0.9	101	-19
COc1cc(N=CC2=C(O)CC(C)(C)CC2=O)c(OC)cc1Cl	/	-1	/	/
CC(NC(=O)c1ccc(F)cc1)C(=O)O (stereo unspecified)	49	0.75	102	38*
Cc1c(CC(=O)O)c(=O)oc2c(O)c(O)ccc12	/	-0.4	107	18
CCCNC(=O)CCc1c(C)nc2c(c1C)c(=O)n(C)c(=O)n2C	-30	1.3	104	5
CCOC(=O)NC(=S)c1ccc(OC)cc1	78*	-0.6	82*	-7
Cc1ccc(S(=O)(=O)Nc2ccccc2/C(O)=C(\C#N)c2nc3ccccc3n2C)cc1	12	1.2	102	-7
COC(=O)CNC(=O)Cc1cccc2ccccc12	-4	-0.15	/	-9
Cc1cc(C(=O)N2CCC(Cc3ccccc3)CC2)on1	/	-0.15	/	/
COC(=O)c1c(NC(=O)CCCOc2cccc(C)c2)sc2c1C(C(=O)OC)CC2 (stereo unspecified)	/	/	81*	/
Fc1cccc(Nc2nc(Cl)nc(Cl)n2)c1	2	-0.55	98	48*
CC1(C)N([O-])c2ccccc2[N+]1=O	25	-4*	96	-41
CCc1cc(-c2nc(N)ncc2-c2ccc(OC)cc2)c(O)cc1OC	-6	-0.15	100	-30
Cn1c(CNC(=O)C2CCCCC2)cc2cc(Cl)ccc21	/	-0.35	104	23*
Cc1ccsc1C(N)=S	6	-0.8	103	-20
CCOc1ccc(NC(=O)Cc2cccc3c(S(=O)O)cccc23)cc1	65*	-1.1	102	-22
COc1ccc(CCN2C(=O)CC(=O)NC2=S)cc1OC	27	-0.35	100	-121
Cn1cc(Br)c(N2C(=O)C=CC2=O)n1	95*	-4.2*	100	-12
NC(=O)CCSc1n[nH]c(=S)s1	56	-0.95	101	-7
SMILES	MbtI inh	AID504770	PV pol inh	Mtb MenB inh
OC(COc1ccc(F)cc1)CN1CCN(c2nccc(C(F)(F)F)n2)CC1 (stereo unspecified)	/	0.1	/	/
CC(C)(C)N(N)C(=S)NCc1ccc(F)cc1	90*	-0.85	86*	-23
CSc1ccccc1C(=O)Nc1ccccc1	-9	-0.75	101	-5
CCCCN(C)Cc1cccc(OC)c1OC	-8	-0.4	102	-11
C=CCN(C)C1CC(=O)N(c2ccc(C)c(Cl)c2)C1=O (stereo unspecified)	95*	-0.1	99	10
CN1/C(=C/c2cccc[n+]2C)C=Cc2ccccc21	3	-0.8	87*	-84
O=C(NC1CCCC1)c1cc(-c2ccccc2O)no1	-7	0.8	102	-4
CC(=O)NS(=O)(=O)c1ccc(NC(=O)c2ccc(C)c(C)c2)cc1	6	-0.7	103	23*
CCN(CC(=O)Nc1ccccc1)S(=O)(=O)c1ccccc1	-12	-0.7	102	-9
Cn1c(=O)[nH]c2nncnc2c1=O	6	-1.7	43*	-152
CCNc1ncnc2sc3c(c12)CCC3	26	2	105	-62
CCn1c(COc2cccc(C)c2)nnc1SCC(=O)N1C(C)CCCC1C (stereo unspecified)	-5	-0.45	102	39*
CCOC(=O)c1c(C)[nH]c(C)c1S(=O)(=O)N1CCCC(C(=O)Nc2ccccc2OCC)C1 (stereo unspecified)	/	/	-7.0*	/
O=c1/c(=C/c2ccc(Br)cc2)sc2nncn12	15	0.8	97	33*
O=C(CSc1ccccn1)c1ccc(F)cc1	86*	1.5	99	-10
CCOC(=O)c1cc(-c2ccccn2)nc2c1c(=O)n(CC(=O)OC)c(=O)n2Cc1ccccc1	10	-0.65	81*	-15

Assay outcomes: PubChem, ICCB-Longwood Screening Facility, Harvard Medical School
